Data as given in the supplement of paper PMC10849652.
Targets with a hit are over-represented here; the source holds about 8,800 in all. About 0.5% of all pairs of compound and target were hits.

How the values were obtained:
Test in all cases: log2 fold change, soluble protein after heating vs DMSO (PISA); higher = thermal stabilisation; K562 lysate, 10 uM; active = over 0.2 and 3.5 SD of the protein, either way, in both replicates (recomputed)
ibrutinib = compound: C=CC(=O)N1CCC[C@@H](n2nc(-c3ccc(Oc4ccccc4)cc3)c3c(N)ncnc32)C1 [ibrutinib]
Summary of the method: (§1)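 To prepare the extract, K562 pellets were dounce-homogenised in PBS pH 7.4 with 1 mM MgCl2, giving crude material at 1 mg/mL protein. This was treated with 10 μM compound for 30 min, then heated in aliquots for 3 min over 48°C-58°C before pooling and addition of NP-40 to 0.5% at 4°C. Centrifugation at 21,000xg for 90 min left soluble protein in the supernatant, which TMTpro 16plex LC-MS/MS quantified with equalised channel sums. Results are log-two fold changes in thermal stability compared with solvent controls, from duplicates.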

[1] = compound: CC(=O)c1cnc2ccc(-c3cc(Cl)c(O)c(Cl)c3)nc2c1N[C@H]1CC[C@H](CN(C)C)CC1
Summary of the method: as §1

ralimetinib = compound: CC(C)(C)Cn1c(N)nc2ccc(-c3[nH]c(C(C)(C)C)nc3-c3ccc(F)cc3)nc21 [ralimetinib]
Summary of the method: as §1

[2] = compound: CC(C)(O)CC(=O)NCCn1ccc2ncnc(Nc3ccc(Oc4cccc(C(F)(F)F)c4)c(Cl)c3)c21
Summary of the method: as §1

[3] = compound: CC(C)C1=C2N=C(C=C(N2N=C1)NCC3=CC=CC=C3)NCCCCCCN
Summary of the method: as §1

[4] = compound: CC1=C(C(CC(=O)N1)C2=CC=C(C=C2)C(F)(F)F)C(=O)NC3=C(C=C4C(=C3)C=NN4)F
Summary of the method: as §1

[5] = compound: CC1=C(C2=C(C=C1)C(=O)C3=CC=CC=C3N2CCCN)C
Summary of the method: as §1

[6] = compound: CC1=C(C=C(C=C1)NC(=O)C2=CC(=CC=C2)C(C)(C)C#N)NC3=CC4=C(C=C3)N=CN(C4=O)C
Summary of the method: as §1

[7] = compound: CC1=C(C=C(C=C1)NC(=O)C2=CC(=CC=C2)N(C)C)NC(=O)C3=CC=C(C=C3)O
Summary of the method: as §1

[8] = compound: CC1=CC=C(C=C1)SC2=C3C=C(SC3=CN=C2)C(=O)N
Summary of the method: as §1

vemurafenib = compound: CCCS(=O)(=O)Nc1ccc(F)c(C(=O)c2c[nH]c3ncc(-c4ccc(Cl)cc4)cc23)c1F [vemurafenib]
Summary of the method: as §1

[9] = compound: CCCS(=O)(=O)Nc1ccc(F)c(C(=O)c2c[nH]c3ncc(Cl)cc23)c1F
Summary of the method: as §1

barasertib = compound: CCN(CCCOc1ccc2c(Nc3cc(CC(=O)Nc4cccc(F)c4)[nH]n3)ncnc2c1)CCOP(=O)(O)O [barasertib]
Summary of the method: as §1

[10] = compound: CC[C@@H]1C(=O)N(C)c2cnc(Nc3ccc(C(=O)NC4CCN(C)CC4)cc3OC)nc2N1C1CCCC1
Summary of the method: as §1

volasertib = compound: CC[C@@H]1C(=O)N(C)c2cnc(Nc3ccc(C(=O)N[C@H]4CC[C@H](N5CCN(CC6CC6)CC5)CC4)cc3OC)nc2N1C(C)C [volasertib]
Summary of the method: as §1

[11] = compound: CCn1c(C(=O)N(C2CC2)C2CC2)cc2c3c(ncn3C)c(Nc3cc(C)n(C)n3)nc21
Summary of the method: as §1

[12] = compound: CCn1cc(-c2ccnc3[nH]c(-c4cccc(CN(C)C)c4)cc23)c(-c2ccc(NC(=O)N(C)C)cc2)n1
Summary of the method: as §1

[13] = compound: CN1CCC(CNc2ccc3ncc(-c4cccc(OC(F)(F)F)c4)n3n2)CC1
Summary of the method: as §1

saracatinib = compound: CN1CCN(CCOc2cc(OC3CCOCC3)c3c(Nc4c(Cl)ccc5c4OCO5)ncnc3c2)CC1 [saracatinib]
Summary of the method: as §1

sotrastaurin = compound: CN1CCN(c2nc(C3=C(c4c[nH]c5ccccc45)C(=O)NC3=O)c3ccccc3n2)CC1 [sotrastaurin]
Summary of the method: as §1

Measured: log2 fold change

WRB (UniProt O00258)
Chain of UniProt O00258 (O00258 whole entry, looked up): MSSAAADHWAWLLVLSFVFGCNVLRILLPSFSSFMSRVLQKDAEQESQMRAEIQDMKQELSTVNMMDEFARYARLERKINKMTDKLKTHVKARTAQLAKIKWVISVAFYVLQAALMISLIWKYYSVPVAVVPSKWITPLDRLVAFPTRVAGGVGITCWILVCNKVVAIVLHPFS
inactive: ibrutinib 0.045 | [1] -0.043 | ralimetinib -0.095 | [2] -0.255 | [3] -0.024 | [4] -0.025 | [5] -0.141 | [6] 0.063 | [7] -0.004 | [8] -0.024 | vemurafenib 0.086 | [9] 0.077 | barasertib 0.098 | [10] -0.011 | volasertib 0.015 | [11] -0.148 | [12] -0.176 | [13] 0.068 | saracatinib -0.147 | sotrastaurin 0.013

XPO1 (UniProt O14980)
Chain of UniProt O14980 (O14980 whole entry, looked up): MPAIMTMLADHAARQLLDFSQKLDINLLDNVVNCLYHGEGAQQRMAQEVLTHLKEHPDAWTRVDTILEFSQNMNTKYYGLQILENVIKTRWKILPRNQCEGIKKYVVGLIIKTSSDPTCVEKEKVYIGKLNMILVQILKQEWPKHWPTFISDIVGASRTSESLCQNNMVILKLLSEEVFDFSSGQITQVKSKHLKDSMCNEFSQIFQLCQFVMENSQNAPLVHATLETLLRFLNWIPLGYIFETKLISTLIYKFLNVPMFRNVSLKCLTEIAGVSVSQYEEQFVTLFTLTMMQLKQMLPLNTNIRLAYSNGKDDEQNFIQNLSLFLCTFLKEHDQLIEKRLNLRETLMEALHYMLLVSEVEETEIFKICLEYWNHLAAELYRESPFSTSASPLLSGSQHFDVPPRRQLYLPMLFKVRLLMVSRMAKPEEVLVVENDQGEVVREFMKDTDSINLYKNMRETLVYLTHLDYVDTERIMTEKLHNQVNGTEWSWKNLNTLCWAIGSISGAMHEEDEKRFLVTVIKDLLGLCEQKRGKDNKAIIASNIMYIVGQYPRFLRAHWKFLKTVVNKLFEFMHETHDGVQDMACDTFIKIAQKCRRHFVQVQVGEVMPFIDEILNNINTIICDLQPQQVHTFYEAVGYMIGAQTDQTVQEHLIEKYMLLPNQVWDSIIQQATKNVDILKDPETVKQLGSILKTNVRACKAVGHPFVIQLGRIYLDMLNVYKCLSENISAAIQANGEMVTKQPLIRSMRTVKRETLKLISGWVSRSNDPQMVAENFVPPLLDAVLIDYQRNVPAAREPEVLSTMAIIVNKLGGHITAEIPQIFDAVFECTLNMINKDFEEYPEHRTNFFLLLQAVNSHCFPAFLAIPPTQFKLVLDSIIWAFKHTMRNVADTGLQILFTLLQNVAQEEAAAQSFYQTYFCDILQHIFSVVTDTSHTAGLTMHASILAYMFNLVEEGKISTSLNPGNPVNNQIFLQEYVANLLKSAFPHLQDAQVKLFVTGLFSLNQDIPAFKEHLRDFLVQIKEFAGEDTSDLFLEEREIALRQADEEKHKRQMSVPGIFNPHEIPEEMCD
inactive: ibrutinib -0.01 | [1] 0.008 | ralimetinib 0.029 | [2] -0.037 | [3] -0.01 | [4] -0.007 | [5] 0.035 | [6] -0.004 | [7] 0.02 | [8] 0.019 | vemurafenib 0.015 | [9] 0.005 | barasertib 0.023 | [10] -0.055 | volasertib -0.026 | [11] 0.013 | [12] -0.05 | [13] 0.019 | saracatinib 0.033 | sotrastaurin 0.022

VPS28 (UniProt Q9UK41)
Chain of UniProt Q9UK41 (Q9UK41 whole entry, looked up): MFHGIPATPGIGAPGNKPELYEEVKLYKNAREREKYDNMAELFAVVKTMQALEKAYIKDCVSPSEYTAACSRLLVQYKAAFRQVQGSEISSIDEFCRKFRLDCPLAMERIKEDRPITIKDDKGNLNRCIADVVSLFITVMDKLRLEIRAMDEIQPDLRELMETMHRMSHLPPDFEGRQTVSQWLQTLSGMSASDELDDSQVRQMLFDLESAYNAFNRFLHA
inactive: ibrutinib 0.109 | [1] -0.02 | ralimetinib 0.009 | [2] 0.046 | [3] -0.004 | [4] -0.005 | [5] 0.019 | [6] -0.092 | [7] 0.028 | [8] 0.019 | vemurafenib -0.012 | [9] 0.016 | barasertib 0.178 | [10] -0.035 | volasertib -0.012 | [11] 0.067 | [12] -0.208 | [13] 0.018 | saracatinib 0.01 | sotrastaurin -0.007

YME1L1 (UniProt Q96TA2)
Chain of UniProt Q96TA2 (Q96TA2 whole entry, looked up): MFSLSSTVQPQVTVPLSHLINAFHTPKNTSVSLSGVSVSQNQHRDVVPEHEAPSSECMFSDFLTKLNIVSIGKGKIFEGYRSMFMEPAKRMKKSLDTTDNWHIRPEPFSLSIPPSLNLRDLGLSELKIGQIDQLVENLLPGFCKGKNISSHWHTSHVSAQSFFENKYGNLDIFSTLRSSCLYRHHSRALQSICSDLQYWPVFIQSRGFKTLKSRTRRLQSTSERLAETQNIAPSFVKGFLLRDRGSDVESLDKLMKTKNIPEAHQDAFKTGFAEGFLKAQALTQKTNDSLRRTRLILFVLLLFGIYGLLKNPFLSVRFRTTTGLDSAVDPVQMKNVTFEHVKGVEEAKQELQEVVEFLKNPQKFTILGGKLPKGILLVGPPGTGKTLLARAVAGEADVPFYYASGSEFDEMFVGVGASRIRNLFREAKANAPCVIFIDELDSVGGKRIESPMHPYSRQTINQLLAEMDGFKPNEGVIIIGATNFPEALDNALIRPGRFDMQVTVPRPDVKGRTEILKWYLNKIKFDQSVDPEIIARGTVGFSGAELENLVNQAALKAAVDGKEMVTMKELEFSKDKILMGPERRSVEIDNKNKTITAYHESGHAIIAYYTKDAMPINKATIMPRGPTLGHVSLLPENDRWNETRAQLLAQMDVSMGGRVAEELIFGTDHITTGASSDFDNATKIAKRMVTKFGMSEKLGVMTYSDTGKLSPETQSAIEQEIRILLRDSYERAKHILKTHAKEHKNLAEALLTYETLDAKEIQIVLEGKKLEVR
inactive: ibrutinib -0.04 | [1] -0.008 | ralimetinib -0.006 | [2] -0.043 | [3] 0 | [4] -0.04 | [5] 0.003 | [6] 0.005 | [7] 0.054 | [8] -0.087 | vemurafenib 0.01 | [9] 0.011 | barasertib 0.036 | [10] -0.008 | volasertib -0.02 | [11] 0.035 | [12] 0.181 | [13] -0.088 | saracatinib 0.037 | sotrastaurin 0.055

ZC3HC1 (UniProt Q86WB0)
Chain of UniProt Q86WB0 (Q86WB0 whole entry, looked up): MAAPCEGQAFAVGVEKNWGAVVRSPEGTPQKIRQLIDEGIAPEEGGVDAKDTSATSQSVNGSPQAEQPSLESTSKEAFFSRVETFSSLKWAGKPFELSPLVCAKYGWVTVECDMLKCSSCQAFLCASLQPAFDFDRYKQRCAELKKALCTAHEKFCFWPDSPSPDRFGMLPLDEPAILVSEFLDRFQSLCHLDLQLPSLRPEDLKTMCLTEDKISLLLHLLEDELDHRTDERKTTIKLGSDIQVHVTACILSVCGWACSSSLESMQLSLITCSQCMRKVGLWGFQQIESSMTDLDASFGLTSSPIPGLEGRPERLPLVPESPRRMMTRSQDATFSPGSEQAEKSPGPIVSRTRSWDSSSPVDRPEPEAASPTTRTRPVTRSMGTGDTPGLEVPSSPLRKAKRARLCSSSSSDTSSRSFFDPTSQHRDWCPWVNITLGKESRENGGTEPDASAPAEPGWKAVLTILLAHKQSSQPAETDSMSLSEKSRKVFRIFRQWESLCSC
inactive: ibrutinib -0.021 | [1] 0.013 | ralimetinib 0.033 | [2] -0.004 | [3] -0.003 | [4] 0.012 | [5] 0.004 | [6] -0.002 | [7] 0.006 | [8] 0.013 | vemurafenib -0.006 | [9] 0.027 | barasertib -0.029 | [10] -0.036 | volasertib 0.015 | [11] 0.008 | [13] -0.075 | saracatinib -0.03 | sotrastaurin -0.022
active: [12] 0.253

VANGL1 (UniProt Q8TAA9)
Chain of UniProt Q8TAA9 (Q8TAA9 whole entry, looked up): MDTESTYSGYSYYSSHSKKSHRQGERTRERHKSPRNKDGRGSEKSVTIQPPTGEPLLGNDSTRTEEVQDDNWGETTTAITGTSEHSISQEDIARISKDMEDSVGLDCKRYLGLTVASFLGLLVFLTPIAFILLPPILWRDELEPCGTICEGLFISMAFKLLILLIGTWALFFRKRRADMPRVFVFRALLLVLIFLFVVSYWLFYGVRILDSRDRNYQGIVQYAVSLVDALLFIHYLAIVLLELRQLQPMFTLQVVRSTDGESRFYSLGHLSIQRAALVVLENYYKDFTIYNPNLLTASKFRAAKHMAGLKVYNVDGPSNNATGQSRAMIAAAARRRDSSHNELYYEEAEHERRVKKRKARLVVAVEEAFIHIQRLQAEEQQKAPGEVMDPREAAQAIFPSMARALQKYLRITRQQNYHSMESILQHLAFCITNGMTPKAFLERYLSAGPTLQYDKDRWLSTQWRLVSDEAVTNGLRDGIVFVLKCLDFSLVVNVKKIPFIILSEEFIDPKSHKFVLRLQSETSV
active: ralimetinib -0.317
inactive: ibrutinib 0.08 | [1] -0.041 | [2] 0.183 | [3] 0.037 | [4] 0.007 | [5] -0.109 | [6] -0.062 | [7] -0.066 | [8] 0.007 | vemurafenib -0.075 | [9] 0.023 | barasertib 0.101 | [10] 0.004 | volasertib -0.009 | [11] 0.105 | [12] -0.088 | [13] 0.058 | saracatinib 0.044 | sotrastaurin 0.125

VRK2 (UniProt Q86Y07)
Chain of UniProt Q86Y07 (Q86Y07 whole entry, looked up): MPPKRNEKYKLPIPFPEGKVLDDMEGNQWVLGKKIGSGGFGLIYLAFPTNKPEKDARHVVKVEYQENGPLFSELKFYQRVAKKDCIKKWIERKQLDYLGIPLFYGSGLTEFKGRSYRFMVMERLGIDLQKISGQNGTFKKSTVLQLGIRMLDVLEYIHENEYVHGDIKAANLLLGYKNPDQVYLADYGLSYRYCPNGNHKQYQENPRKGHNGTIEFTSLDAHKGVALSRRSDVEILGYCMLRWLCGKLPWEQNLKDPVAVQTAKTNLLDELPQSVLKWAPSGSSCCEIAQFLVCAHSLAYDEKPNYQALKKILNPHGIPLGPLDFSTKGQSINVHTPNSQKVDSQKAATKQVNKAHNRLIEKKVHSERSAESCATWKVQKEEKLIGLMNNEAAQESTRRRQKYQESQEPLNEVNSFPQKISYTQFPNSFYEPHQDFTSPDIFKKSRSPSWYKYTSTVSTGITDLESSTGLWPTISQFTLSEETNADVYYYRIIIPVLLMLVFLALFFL
inactive: ibrutinib 0.049 | [1] 0.106 | ralimetinib 0.155 | [2] -0.041 | [3] -0.037 | [4] -0.036 | [5] -0.026 | [6] -0.021 | [7] 0.023 | [8] 0.149 | vemurafenib 0.113 | [9] 0.148 | barasertib 0.048 | [10] -0.032 | volasertib -0.008 | [11] 0.01 | [12] -0.104 | [13] 0.182 | saracatinib -0.022 | sotrastaurin 0.151

YES1 (UniProt P07947)
Chain of UniProt P07947 (P07947 whole entry, looked up): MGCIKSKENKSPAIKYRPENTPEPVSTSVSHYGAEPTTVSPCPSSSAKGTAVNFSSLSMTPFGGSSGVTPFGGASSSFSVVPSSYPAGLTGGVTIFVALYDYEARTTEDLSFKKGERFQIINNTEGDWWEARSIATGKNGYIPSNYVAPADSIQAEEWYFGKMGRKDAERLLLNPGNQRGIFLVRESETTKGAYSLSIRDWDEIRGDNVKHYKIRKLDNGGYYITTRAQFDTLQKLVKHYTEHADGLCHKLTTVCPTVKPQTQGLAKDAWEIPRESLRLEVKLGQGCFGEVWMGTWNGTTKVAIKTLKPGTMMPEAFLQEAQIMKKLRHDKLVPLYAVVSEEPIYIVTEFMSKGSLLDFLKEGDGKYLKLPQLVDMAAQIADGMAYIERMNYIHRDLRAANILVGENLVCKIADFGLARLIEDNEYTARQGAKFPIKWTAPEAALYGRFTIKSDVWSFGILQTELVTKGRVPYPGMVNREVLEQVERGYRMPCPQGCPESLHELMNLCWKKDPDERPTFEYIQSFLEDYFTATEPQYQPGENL
inactive: [1] -0.012 | ralimetinib -0.259 | [3] 0.061 | [4] 0.2 | [5] 0.044 | [6] 0.192 | [7] -0.005 | [8] -0.131 | vemurafenib 0.068 | [9] 0.088 | barasertib 0.334 | [10] -0.086 | volasertib -0.205 | [11] -0.106 | [12] -0.146 | [13] -0.007 | saracatinib 0.331 | sotrastaurin -0.084
active: ibrutinib 0.988 | [2] 0.511
